# Results as given in the supplement of paper PMC6992640.
# System: HCI01 (cells of a triple-negative basal-like breast cancer xenograft)
# Assay: cell viability of combination (% of vehicle); higher = less cytotoxic
# Conditions: 1 µM; 72 h; partner dose: 10 nM
# Description: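 PDX cells were treated for 72 h with each drug at 1 µM plus afatinib (10 nM; 1 µM for WHIM30). Luciferase viability is expressed as percent of vehicle.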
row,SMILES,cell viability of combination
1,Cc1cc(C(C#N)c2ccc(Cl)cc2)c(Cl)cc1NC(=O)c1cc(I)cc(I)c1[O-].[Na+] (stereo not given) [Closantel Sodium] + CN(C)C/C=C/C(=O)Nc1cc2c(Nc3ccc(F)c(Cl)c3)ncnc2cc1O[C@H]1CCOC1 [Afatinib],53.2
2,Cc1cc(C(C#N)c2ccc(Cl)cc2)c(Cl)cc1NC(=O)c1cc(I)cc(I)c1O (stereo not given) [Closantel] + CN(C)C/C=C/C(=O)Nc1cc2c(Nc3ccc(F)c(Cl)c3)ncnc2cc1O[C@H]1CCOC1 [Afatinib],50.6
3,CCCCCCCCCCCC[N+](C)(C)CCOc1ccccc1.[Br-] [Domiphen Bromide] + CN(C)C/C=C/C(=O)Nc1cc2c(Nc3ccc(F)c(Cl)c3)ncnc2cc1O[C@H]1CCOC1 [Afatinib],51
4,CCCCCCCCCCCCCCCC[n+]1ccccc1.[Cl-] [Cetylpyridinium Chloride] + CN(C)C/C=C/C(=O)Nc1cc2c(Nc3ccc(F)c(Cl)c3)ncnc2cc1O[C@H]1CCOC1 [Afatinib],52
5,CCCCCCCCCCCCCCCC[N+](C)(C)C.[Br-] [Cetrimonium Bromide (CTAB)] + CN(C)C/C=C/C(=O)Nc1cc2c(Nc3ccc(F)c(Cl)c3)ncnc2cc1O[C@H]1CCOC1 [Afatinib],50.1
